# High-throughput results as filed in PubChem BioAssay.
# Shown are actives, neighbours in structure and some others; about 6% of the full set was active somewhere.
# D1 PAM: Potentiators of Human D1 Dopamine Receptor: qHTS. potentiation, % at 10 µM. HEK293 TREx D1 cells, calcium flux, dopamine EC20 potentiation. 360,000 compounds, 0.036% hits. D(1A) dopamine receptor (Homo sapiens), P21728; in the data active means potentiation above about 30%; further: 0% is about no effect
# DRD3 antagonist: qHTS of D3 Dopamine Receptor Antagonist: qHTS | D(3) dopamine receptor (Homo sapiens), P35462 | D3R cells, DiscoveRx beta-arrestin luminescence, antagonist mode; hits give low values | max response, negative = inhibition, % | 360,000 compounds, 2.5% hits | AID 652054, 2013; in the data active means max response below about -50%; inconclusive means no clear call, values can overlap the other calls; further: on the % scale 0 is the no-effect control and ±100 the full control effect
# Target sequence (P35462 whole entry, looked up): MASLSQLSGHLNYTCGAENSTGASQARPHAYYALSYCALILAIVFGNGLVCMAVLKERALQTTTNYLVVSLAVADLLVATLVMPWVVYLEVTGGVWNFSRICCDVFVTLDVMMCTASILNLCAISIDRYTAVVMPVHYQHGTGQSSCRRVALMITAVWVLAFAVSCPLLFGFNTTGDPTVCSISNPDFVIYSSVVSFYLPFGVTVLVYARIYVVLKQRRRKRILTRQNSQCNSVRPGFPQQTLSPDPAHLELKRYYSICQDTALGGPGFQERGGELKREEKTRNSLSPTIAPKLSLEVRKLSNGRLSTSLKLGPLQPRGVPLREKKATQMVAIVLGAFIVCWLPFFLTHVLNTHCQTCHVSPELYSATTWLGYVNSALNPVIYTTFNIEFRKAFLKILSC
#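 Cells expressing the human receptor were seeded at 1500 cells/well, incubated overnight at 37 degrees C in 5% CO2, then exposed to library compounds with dopamine controls for 90 minutes at 37 degrees C before luminescent detection.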
# D1 ag: Allosteric Agonists of the Human D1 Dopamine Receptor: qHTS. D(1A) dopamine receptor (Homo sapiens), P21728. 360,000 compounds, 1% hits. HEK293 T-REx D1 cells, calcium flux, agonist mode. activation, % at 2 µM. AID 504660, 2011; in the data active means activation above about 30%; further: 0% is about no effect
#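 Tetracycline-induced HEK293 TREx D1 cells, force-coupled to calcium signalling, were dye-loaded with a no-wash calcium kit. Compound was pin-added after a 10 s baseline. Fluorescence was read kinetically at 1 cycle/s for 180 s, with calcium rises flagged as agonism.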
# D1 antagonist: Antagonist of Human D 1 Dopamine Receptor: qHTS | D(1A) dopamine receptor (Homo sapiens), P21728 | HEK293 TREx D1 cells, calcium flux, dopamine EC80; hits give low values | activity change, negative = inhibition, % at 10 µM | 360,000 compounds, 3.2% hits | AID 504652, 2011; in the data active means activity change below about -30%; further: on the % scale 0 is the no-effect control and ±100 the full control effect
#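 Antagonism measured as reduced calcium response to an EC80 dopamine addition following 180 s compound pre-read; cells were inducible HEK293 Trex D1 plated overnight at 30 C, read kinetically at 1 cycle/sec.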
# DRD3 agonist: qHTS of D3 Dopamine Receptor Agonist: qHTS. D3R DiscoveRx beta-arrestin cells, luminescence, 90 min. max activation, %. 410,000 compounds, 0.58% hits; in the data active means max activation above about 30%; further: 0% is about no effect
#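 Cells at 1500/well, incubated overnight, then treated with pinned compounds (dopamine as control) for 90 min at 37 degrees C. DiscoveRx reagent added for 30 - 60 minutes at room temperature; luminescence read.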
# * marks the source's active call; other numbers are inactive results; ? = inconclusive; nt = no result shown.
SMILES,D1 PAM,DRD3 antagonist,D1 ag,D1 antagonist,DRD3 agonist
COc1ccc(C2C(C(C)=O)=C(C)N=c3s/c(=C\c4ccco4)c(=O)n32)c(OC)c1 (centres undefined),-4,?,3,-16,-5
C=CCc1ccc(OCC(O)CN2CCN(c3ccccc3)CC2)c(OC)c1 (centres undefined),-11,?,14,-31*,38*
CCOC(=O)N1CCN(Cc2nc3cc([N+](=O)[O-])ccc3n2C(C)C)CC1,1,nt,7,-13,-9
O=C(c1cc2ccccc2o1)N1CCN(C/C=C/c2ccccc2)CC1,-9,-78*,2,-29,-19
CC(C)(C)C(=O)NC(NC(=S)Nc1sc2c(c1C#N)CCCC2)C(Cl)(Cl)Cl (centres undefined),-2,-55*,15,-28,9
COc1ccccc1/C=C/C(=O)OC(C)CN1CCCCC1 (centres undefined),-4,-60*,2,14,-14
Cc1ccc(CNCc2ccccc2Cl)cc1,5,-67*,5,5,-13
O=C(COc1ccc(Cl)cc1)Nc1ncc([N+](=O)[O-])s1,-4,-7,28,-32*,3
CCCCC(=O)NNC(=S)NC(=O)c1ccc(C)cc1,1,8,60*,-17,21
COc1ccc(OC)c(NC(=O)CSc2ccnc(=O)[nH]2)c1,4,nt,-2,nt,8
Cc1c(C(=O)O)c(O)cc2c1C(=O)c1c(O)c([C@@H]3O[C@H](CO)[C@@H](O)[C@H](O)[C@H]3O)c(O)c(O)c1C2=O,nt,-84*,nt,nt,-13
COC(=O)C1=CN(C(C)C)C=C(C(=O)OC)C1c1cc2c(cc1Br)OCO2,-5,27,-3,-26,33*
CCCCOc1ccc(C(=O)Nc2ccc(SC(F)F)cc2)cc1OC,-4,?,4,-14,0
Cc1ccc(-n2nc(C)c3c(C(F)(F)F)cc(-c4cccnc4)nc32)cc1Cl,3,nt,0,-1,10
O=C(c1ccc2c(c1)N(Cc1ccccc1)C(=O)c1ccccc1S2(=O)=O)N1CCN(c2ccccc2)CC1,-4,nt,3,7,0
O=C(c1ccc(CS(=O)Cc2ccccc2Cl)o1)N1CCN(c2ccccn2)CC1 (centres undefined),-5,-7,-1,-3,-15
Cc1ccc2nc(Nc3cccc(C(F)(F)F)c3)c3nnnn3c2c1,-2,nt,0,1,3
COc1c(Br)cc(C(N)=O)cc1OCc1ccccc1,0,25,5,-1,4
CCN(CC)C(=O)N1c2ccccc2C=Cc2ccccc21,5,-21,2,4,3
CC1CCC2C(=O)N(c3ccc(Cc4ccncc4)cc3)C(=O)C2C1 (centres undefined),-8,-12,11,-30*,-7
CCOC(=O)N1CCN(C(=O)c2ccc3c(c2)N(Cc2ccccc2F)C(=O)c2ccccc2S3=O)CC1 (centres undefined),-4,nt,0,-47*,4
CCN(c1cc(C)cc(C)c1)S(=O)(=O)c1nnc(NC(=O)c2cccc(F)c2)s1,-1,nt,3,-8,-29
Cc1cc(C)c(S(=O)(=O)Nc2ccc(-c3ccc(N4CCCCCC4)nn3)cc2)c(C)c1,1,nt,2,10,7
CCCCCCCCCCCCCCCCn1cc[n+](C)c1,-6,3,38*,-7,-7
O=C(Cn1c(-c2cccs2)cc2ccccc21)N1CCN(c2ccccc2F)CC1,2,nt,2,10,-3
SMILES,D1 PAM,DRD3 antagonist,D1 ag,D1 antagonist,DRD3 agonist
CN(C)C(CNC(=O)Cc1cccc(C(F)(F)F)c1)c1ccccc1 (centres undefined),-7,-3,3,-12,-11
c1ccc(CCNc2nc(-c3ccccn3)nc3ccccc23)cc1,1,-70*,3,3,-26
O=c1[nH]c(SCc2ccc(Cl)cc2)nc2c1CCC2,2,54,1,4,2
CCN(CC)S(=O)(=O)c1ccc2[nH]cc(C(=O)NCCN3CCCCCC3)c(=O)c2c1,-5,-7,3,10,-3
COc1ccc(C(CNC(=O)C(C)c2ccc3cc(OC)ccc3c2)N(C)C)cc1 (centres undefined),-2,-76*,7,6,-12
CCc1nc(C)c(C#N)c2cc(OC)c(OC)cc12,-6,10,0,-34*,-4
